HT1080 IDH1KD tx: kills HT-1080 cells with IDH1 knockdown | HT-1080 IDH1 knockdown viability, ATP luminescence, 48 h | Potency, µM (doses to about 46.1 µM), inactives show at the top dose activity, negative = toxicity, hits mostly cytotoxic | 360,000 tested, 2% active | AID 686971;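 also: potency is read from the fitted curve at half-maximal effect; 0% = DMSO wells and -100% = cell-free medium wells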
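HT-1080-IDH1KD cells (IDH1 knocked down), 750/well in RPMI with 5% FBS, treated with compound 48 h at 37 degrees C. Viability by CellTiter-Glo luminescence, normalised to DMSO and no-cell wells; concentration-response curves classed.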
TDP1 cell noCPT: qHTS for Inhibitors of human tyrosyl-DNA phosphodiesterase 1 (TDP1): qHTS in cells in absence of CPT | DT40 Tdp1-/- hTDP1 cells, no CPT, ATP luminescence, 48 h | 420,000 tested, 15% active | Potency, µM (top dose mostly 46.2 µM), for the others: top-dose activity change, negative = growth inhibition, hits mostly inhibitors | AID 686978, 2013; also: potency is read from the fitted curve at half-maximal effect; nearly all actives have a fitted effect of over 55% in size
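Compound effects on proliferation are scored in DT40 Tdp1-/-;hTDP1 cells in the absence of CPT. ATP levels (CellTiter-Glo luminescence) are recorded after a ≥48 hr, 37 °C incubation.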
DT40 TDP1 CPT: DT40-hTDP1 cell growth loss with CPT; Potency, µM (doses to about 46.2 µM), for inactives: at the top dose activity change, negative = growth inhibition, usual class: inhibitors; 420,000 tested, 12% active; chicken DT40 Tdp1-/-;hTDP1 cells + 20 nM CPT, ATP luminescence, 48 h; also: potency is read from the fitted curve at half-maximal effect; nearly all actives have a fitted effect of over 55% in size
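Chicken DT40 Tdp1-/- cells stably complemented with human TDP1 were seeded at 400 cells/well in medium containing 20 nM camptothecin, exposed to pin-transferred compounds, and grown at 37 °C for at least 48 hr. Viability was read as ATP luminescence.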
IL-1B inflam inh: inflammasome signaling inhibition, IL-1 beta readout; THP-1 LPS/ATP IL-1B secretion, AlphaLISA, 16 h; active compounds read low; activity change, % at 57.5 µM; 360,000 tested, 4.7% active; AID 743279; in the data active = activity change below about -50%; inconclusive = mostly about -30% to -49%
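Secreted IL-1B measured by AlphaLISA bead assay after 16 h compound exposure of THP-1 cells; compounds (final up to 57.5 uM) added 1 h before LPS (250 ng/mL) and ATP (1.25 mM) stimulation; lower signal means less secretion.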
HT1080NT lethal: kills 2HG-producing HT-1080-NT fibrosarcoma cells; 360,000 tested, 1.6% active; HT-1080-NT fibrosarcoma viability, CellTiter-Glo ATP luminescence, 48 h; Potency, µM (highest dose often 46.1 µM), for inactives: at the top dose activity, negative = less viability, hits mostly cytotoxic;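 also: NT is the 2HG producing partner of a matched IDH1 knockdown line; potency is read from the fitted curve at half-maximal effect; 0% = DMSO-treated cells and -100% = media-only wells without cells; nearly all actives have a fitted effect of over 55% in size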
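Viability of the 2HG-overproducing fibrosarcoma line after 48 hours of compound exposure at 37 degrees C was determined by luminescence with CellTiter-Glo, and concentration-effect curves were then fitted and categorized.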
* marks the source's active call; other numbers are inactive results; i = inactive; ? = inconclusive; nt = no result shown. A selection: hits, their analogues and other compounds. The true share with any hit is near 19%. Unless noted, calls follow the shape of the dose curve; as a rule, active = well fitted curve in the direction sought with a large enough effect; inconclusive = small, poorly fitted or top-dose-only effect, or another doubt; inactive = no such curve, though single readings can be large; an effect the other way counts as inactive or inconclusive. Unless noted, % is scaled to controls: 0 for no effect and ±100 for the full control effect.

SMILES	HT1080 IDH1KD tx	TDP1 cell noCPT	DT40 TDP1 CPT	IL-1B inflam inh	HT1080NT lethal
CC(=O)N1CCc2c(sc3c2c(=O)n(-c2ccc(C)cc2)c(=O)n3CC(=O)Nc2ccccc2)C1	nt	16µM*	?	nt	nt
CCCc1ccc(C2C3=C(CC(C)(C)CC3=O)NC3=C2C(=O)c2ccccc23)cc1 (configuration not stated)	?	16µM*	21µM*	?	?
COc1ccc(C(=O)N2CCC2(C)C(=O)NC(C)C)cc1OC (configuration not stated)	13%	-8%	10%	7	7%
Cc1ccc(-c2nc(-c3cc4cccc(OCc5ccc(F)cc5)c4oc3=O)no2)cc1	nt	18µM*	?	nt	nt
CN(C)C1=NC[C@H](Cc2ccccc2)N1CCc1cccc(F)c1	-6%	?	?	-3	1%
CC(C)Cn1c(N)c(C(=O)COC(=O)c2ccc3ccccc3n2)c(=O)n(C)c1=O	-8%	16µM*	16µM*	11	-9%
COc1ccc(OC)c(NC(=O)CCc2nnc3ccc(N4CCC(C)CC4)nn23)c1	0%	?	-30%	-50*	0%
Cc1csc2nc(CNS(=O)(=O)c3ccc4c(c3)CCCC4)cn12	7%	9.2µM*	?	19	8%
Cn1ccnc1CN1CCCCC1C(=O)Nc1ccc(Oc2cccnc2)cc1 (configuration not stated)	?	23µM*	15µM*	55	?
CCN(CC)c1c([N+](=O)[O-])ncn1C	12%	0%	-6%	15	10%
NC(Cc1ccc(Cl)cc1)c1csc(Nc2ccc(-c3ccccc3)nn2)n1 (configuration not stated)	-24%	-90%	6.5µM*	-50*	?
O=C(CNC(=O)c1nn(Cc2ccccc2)c(=O)c2ccccc12)Nc1ccc(F)c(F)c1F	0%	-29%	-17%	39	1%
COc1ccc(COC(=O)C2CC(=O)N(Cc3ccccc3)C2)cc1 (configuration not stated)	2%	-17%	-7%	-15	7%
COc1ccc(-n2nnc(C(=O)Nc3ccccc3F)c2N)cc1	nt	-11%	-15%	nt	nt
CCCc1nc(SCC(=O)N2CCC(C)CC2)c2c(=O)n(C)c(=O)n(C)c2n1	10%	12µM*	16µM*	?	13%
O=[N+]([O-])c1ccc(N2CCN(CCOCCO)CC2)c([N+](=O)[O-])c1	1%	2%	10%	-9	-3%
COc1cccc(-c2oc3c(c2C#CC2(N)CCCCC2)C(O)CCC3)c1 (configuration not stated)	?	18µM*	18µM*	-11	16µM*
CC[n+]1ccc(C[n+]2ccccc2)c2ccccc21	14%	-25%	0%	15	10%
CCC(C)Sc1ccc([C@H]2N[C@@](Cc3ccccc3)(C(=O)OC)[C@H]3C(=O)N(CC)C(=O)[C@@H]23)cc1 (some centres not stated)	-11%	21µM*	?	-24	-15%
CCCCn1c(N)c(N(CCC(C)C)C(=O)c2ccccc2-n2cnnn2)c(=O)[nH]c1=O	2%	6%	4%	2	7%
O=C(C1CCCN(S(=O)(=O)c2ccc(F)cc2)C1)N1CCCCC1 (configuration not stated)	7%	23µM*	-15%	32	7%
COC(CNC(=O)c1ccc(CS(=O)(=O)c2ccc(Br)cc2)o1)OC	7%	7%	-3%	-7	13%
COc1ccc2[nH]cc(CCNc3nc(-c4ccccc4CN(C)C)nc4ccccc34)c2c1	nt	21µM*	21µM*	nt	nt
Cc1cc(Br)ccc1OCCCCN1CCC(C)CC1	-23%	?	23µM*	?	-28%
Cc1cc(=O)n2[nH]c(N)c(N=Nc3ccccc3)c2n1	-21%	29µM*	?	0	0%

Screening results as filed in PubChem.
